Legend:
Test in all cases: log2 ratio of Biotin-Ahx-Ub-VS probe labelling (fragment/DMSO); higher = less target engagement (more negative = stronger competition), active = hit call of the paper (q ≤ 0.05, log2 ratio ≤ -1)
Settings in all cases: compound concentration: 200 uM; treatment time: 3 h
USP42 = target: T1, USP42 (UniProt Q9H9J4)
T1 sequence (whole entry): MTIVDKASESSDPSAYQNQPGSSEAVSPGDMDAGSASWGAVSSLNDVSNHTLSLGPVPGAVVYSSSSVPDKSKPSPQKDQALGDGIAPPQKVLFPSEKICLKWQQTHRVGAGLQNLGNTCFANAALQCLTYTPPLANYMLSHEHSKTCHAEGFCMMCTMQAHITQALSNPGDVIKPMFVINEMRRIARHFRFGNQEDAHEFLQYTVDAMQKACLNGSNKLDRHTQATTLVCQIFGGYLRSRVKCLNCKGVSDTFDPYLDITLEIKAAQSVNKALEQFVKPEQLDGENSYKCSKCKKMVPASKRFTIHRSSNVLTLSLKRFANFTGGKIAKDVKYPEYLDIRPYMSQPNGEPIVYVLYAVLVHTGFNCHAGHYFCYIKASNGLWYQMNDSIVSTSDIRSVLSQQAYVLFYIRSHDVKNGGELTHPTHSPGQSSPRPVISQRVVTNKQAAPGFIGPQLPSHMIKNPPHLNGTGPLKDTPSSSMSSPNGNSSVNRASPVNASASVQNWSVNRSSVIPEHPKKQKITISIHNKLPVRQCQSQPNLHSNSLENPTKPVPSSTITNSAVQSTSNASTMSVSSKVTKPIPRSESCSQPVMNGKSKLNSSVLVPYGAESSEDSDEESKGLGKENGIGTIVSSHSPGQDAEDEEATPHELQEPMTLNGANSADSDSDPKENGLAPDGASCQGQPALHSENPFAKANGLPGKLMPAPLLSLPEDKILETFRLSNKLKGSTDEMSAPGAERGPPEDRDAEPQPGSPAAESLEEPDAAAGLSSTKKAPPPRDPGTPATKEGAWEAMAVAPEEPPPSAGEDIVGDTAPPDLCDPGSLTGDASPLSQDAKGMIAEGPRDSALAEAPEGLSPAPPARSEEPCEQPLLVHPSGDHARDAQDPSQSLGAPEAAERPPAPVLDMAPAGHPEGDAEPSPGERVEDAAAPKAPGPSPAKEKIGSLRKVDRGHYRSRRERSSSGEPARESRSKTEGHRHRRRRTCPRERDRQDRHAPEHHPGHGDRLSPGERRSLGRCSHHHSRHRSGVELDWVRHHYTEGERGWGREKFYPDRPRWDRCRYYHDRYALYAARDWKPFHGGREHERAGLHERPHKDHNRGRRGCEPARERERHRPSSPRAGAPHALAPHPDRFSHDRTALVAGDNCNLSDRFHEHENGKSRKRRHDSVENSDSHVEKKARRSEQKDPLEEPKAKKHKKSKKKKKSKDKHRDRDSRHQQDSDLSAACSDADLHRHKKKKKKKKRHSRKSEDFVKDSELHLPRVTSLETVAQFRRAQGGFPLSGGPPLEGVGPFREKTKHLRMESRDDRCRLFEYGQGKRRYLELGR
Method in brief: (§1)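 HEK293T lysate (495 µg per sample, in Tris/CHAPS/IGEPAL buffer with protease inhibitors) was treated in triplicate with fragment at 200 µM or with DMSO for 3 h. It was then treated with Biotin-Ahx-Ub-VS (0.5 µM final) for 1 h. Labelled DUBs were NeutrAvidin-enriched, digested with LysC and trypsin, and run by diaPASEF LC-MS/MS. Spectronaut label-free quantities were global-median-normalised. Values are average log2 ratios fragment/DMSO by unpaired t-test, using proteins with ≥2 unique peptides.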

USP46 = USP46 (UniProt P62068)
Method in brief: as §1

USP47 = target: T2, USP47 (UniProt Q96K76)
T2 sequence (whole entry): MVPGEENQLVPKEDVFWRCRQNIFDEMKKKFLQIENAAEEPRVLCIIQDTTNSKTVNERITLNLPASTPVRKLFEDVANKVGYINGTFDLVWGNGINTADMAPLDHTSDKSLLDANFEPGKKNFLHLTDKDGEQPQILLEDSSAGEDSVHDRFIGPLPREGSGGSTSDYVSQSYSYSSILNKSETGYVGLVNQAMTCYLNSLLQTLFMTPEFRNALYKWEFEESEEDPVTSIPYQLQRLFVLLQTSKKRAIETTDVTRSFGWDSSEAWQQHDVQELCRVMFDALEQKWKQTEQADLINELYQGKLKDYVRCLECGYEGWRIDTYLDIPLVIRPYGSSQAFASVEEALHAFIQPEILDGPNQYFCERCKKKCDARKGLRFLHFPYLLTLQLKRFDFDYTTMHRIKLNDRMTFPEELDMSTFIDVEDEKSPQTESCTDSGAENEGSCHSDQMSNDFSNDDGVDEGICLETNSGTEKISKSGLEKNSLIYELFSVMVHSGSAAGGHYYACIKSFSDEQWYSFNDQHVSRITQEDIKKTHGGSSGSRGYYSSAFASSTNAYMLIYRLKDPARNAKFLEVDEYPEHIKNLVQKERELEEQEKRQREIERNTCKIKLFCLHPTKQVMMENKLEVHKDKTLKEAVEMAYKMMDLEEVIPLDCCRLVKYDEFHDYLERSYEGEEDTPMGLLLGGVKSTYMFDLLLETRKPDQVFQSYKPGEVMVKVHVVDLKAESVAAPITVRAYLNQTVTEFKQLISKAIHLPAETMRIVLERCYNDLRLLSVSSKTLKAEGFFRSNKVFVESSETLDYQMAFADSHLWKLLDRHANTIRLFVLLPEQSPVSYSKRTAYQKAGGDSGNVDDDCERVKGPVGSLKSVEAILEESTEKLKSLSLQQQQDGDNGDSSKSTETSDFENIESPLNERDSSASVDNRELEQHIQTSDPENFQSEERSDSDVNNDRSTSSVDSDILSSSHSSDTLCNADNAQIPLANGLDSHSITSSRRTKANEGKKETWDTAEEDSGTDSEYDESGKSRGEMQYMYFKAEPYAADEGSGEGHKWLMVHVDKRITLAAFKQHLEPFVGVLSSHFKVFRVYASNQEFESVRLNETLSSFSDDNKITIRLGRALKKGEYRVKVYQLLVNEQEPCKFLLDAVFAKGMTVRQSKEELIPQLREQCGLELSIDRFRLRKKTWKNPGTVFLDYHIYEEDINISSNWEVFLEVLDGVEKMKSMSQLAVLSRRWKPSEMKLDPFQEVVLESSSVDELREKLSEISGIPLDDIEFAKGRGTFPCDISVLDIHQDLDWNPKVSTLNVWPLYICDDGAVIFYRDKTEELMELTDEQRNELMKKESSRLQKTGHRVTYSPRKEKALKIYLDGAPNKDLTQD
Method in brief: as §1

USP48 = target: T3, USP48 (UniProt Q86UV5)
T3 sequence (whole entry): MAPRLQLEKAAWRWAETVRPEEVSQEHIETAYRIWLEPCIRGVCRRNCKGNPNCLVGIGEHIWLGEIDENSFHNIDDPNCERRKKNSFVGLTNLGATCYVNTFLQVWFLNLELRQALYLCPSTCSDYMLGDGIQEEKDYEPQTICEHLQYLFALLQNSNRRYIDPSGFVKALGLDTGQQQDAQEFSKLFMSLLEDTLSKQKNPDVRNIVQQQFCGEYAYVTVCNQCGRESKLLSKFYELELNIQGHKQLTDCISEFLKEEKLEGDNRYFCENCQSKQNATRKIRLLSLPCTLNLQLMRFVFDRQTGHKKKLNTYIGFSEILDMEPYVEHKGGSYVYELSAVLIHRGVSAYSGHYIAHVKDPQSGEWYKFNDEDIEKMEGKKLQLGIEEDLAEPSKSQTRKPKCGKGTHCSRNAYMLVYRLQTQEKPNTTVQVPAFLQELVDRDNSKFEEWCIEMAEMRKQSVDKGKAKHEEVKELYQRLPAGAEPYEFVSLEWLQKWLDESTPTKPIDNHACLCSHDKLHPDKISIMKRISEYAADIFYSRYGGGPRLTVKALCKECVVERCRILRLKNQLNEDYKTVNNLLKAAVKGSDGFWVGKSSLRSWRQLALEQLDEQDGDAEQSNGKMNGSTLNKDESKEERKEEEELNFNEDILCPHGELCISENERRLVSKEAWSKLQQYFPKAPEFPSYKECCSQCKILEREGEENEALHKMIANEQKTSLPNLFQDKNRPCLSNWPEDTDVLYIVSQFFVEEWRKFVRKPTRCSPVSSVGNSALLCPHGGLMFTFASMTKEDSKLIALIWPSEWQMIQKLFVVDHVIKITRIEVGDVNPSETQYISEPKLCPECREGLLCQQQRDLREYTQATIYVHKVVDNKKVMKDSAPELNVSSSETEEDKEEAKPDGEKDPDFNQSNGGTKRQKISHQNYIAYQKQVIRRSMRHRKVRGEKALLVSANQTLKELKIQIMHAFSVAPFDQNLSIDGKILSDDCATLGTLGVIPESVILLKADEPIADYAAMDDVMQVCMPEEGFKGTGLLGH
Method in brief: as §1

USP5 = target: T4, USP5 (UniProt P45974)
T4 sequence (whole entry): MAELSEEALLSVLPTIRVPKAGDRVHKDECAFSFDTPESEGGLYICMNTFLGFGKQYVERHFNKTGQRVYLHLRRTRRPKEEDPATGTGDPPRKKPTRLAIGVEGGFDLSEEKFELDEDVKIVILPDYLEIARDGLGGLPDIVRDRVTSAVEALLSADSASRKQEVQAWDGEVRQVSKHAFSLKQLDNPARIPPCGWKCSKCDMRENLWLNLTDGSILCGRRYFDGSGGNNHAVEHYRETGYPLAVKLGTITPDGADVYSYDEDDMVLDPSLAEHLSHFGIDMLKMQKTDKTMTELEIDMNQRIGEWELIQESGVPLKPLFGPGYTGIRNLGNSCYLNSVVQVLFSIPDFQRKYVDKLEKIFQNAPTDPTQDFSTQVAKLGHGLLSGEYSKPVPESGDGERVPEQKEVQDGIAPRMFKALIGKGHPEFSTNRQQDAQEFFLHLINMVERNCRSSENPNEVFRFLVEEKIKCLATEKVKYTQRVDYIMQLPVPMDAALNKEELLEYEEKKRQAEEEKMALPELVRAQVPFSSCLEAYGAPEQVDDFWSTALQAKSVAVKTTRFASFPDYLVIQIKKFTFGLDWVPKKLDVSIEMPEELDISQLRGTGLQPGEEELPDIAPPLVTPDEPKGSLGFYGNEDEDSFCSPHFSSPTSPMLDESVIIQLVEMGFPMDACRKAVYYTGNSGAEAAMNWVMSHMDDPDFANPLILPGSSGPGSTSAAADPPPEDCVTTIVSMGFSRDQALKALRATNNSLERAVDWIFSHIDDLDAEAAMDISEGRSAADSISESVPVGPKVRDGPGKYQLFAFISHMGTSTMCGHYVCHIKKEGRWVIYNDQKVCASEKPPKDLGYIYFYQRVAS
Method in brief: as §1

USP54 = USP54 (UniProt Q70EL1)
Method in brief: as §1

USP7 = USP7 (UniProt Q93009)
Method in brief: as §1

USP8 = target: T5, USP8 (UniProt P40818)
T5 sequence (whole entry): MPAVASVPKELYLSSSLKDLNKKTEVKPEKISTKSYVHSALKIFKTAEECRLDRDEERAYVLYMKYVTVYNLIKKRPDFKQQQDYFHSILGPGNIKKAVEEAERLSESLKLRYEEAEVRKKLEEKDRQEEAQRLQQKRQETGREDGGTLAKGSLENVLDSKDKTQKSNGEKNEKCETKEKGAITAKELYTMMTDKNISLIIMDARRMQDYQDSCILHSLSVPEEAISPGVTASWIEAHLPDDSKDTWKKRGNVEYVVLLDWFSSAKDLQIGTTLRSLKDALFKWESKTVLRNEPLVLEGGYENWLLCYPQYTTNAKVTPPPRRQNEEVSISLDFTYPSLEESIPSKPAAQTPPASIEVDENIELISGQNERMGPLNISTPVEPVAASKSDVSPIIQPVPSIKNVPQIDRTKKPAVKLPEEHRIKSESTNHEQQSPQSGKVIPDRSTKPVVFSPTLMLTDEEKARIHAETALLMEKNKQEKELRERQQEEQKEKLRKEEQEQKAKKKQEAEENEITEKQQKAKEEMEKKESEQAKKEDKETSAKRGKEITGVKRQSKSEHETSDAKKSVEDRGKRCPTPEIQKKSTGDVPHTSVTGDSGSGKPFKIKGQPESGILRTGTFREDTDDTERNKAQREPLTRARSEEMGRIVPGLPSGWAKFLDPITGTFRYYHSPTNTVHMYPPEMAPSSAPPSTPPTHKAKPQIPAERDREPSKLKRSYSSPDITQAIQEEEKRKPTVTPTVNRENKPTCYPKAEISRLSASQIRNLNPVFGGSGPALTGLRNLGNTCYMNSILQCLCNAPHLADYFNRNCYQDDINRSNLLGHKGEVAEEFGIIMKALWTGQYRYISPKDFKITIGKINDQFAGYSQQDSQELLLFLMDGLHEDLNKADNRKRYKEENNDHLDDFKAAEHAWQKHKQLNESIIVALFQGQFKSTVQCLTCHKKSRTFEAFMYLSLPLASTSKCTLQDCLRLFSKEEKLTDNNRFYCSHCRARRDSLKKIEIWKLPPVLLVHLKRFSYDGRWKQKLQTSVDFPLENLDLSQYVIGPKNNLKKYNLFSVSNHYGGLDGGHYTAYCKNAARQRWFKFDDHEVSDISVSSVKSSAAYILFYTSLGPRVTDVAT
Method in brief: as §1

USP9X = USP9X (UniProt Q93008)
Method in brief: as §1

UniProt O00487 = target: UniProt O00487
Method in brief: as §1

Measured: log2 ratio of Biotin-Ahx-Ub-VS probe labelling

Chain of USP54 (Q70EL1 whole entry): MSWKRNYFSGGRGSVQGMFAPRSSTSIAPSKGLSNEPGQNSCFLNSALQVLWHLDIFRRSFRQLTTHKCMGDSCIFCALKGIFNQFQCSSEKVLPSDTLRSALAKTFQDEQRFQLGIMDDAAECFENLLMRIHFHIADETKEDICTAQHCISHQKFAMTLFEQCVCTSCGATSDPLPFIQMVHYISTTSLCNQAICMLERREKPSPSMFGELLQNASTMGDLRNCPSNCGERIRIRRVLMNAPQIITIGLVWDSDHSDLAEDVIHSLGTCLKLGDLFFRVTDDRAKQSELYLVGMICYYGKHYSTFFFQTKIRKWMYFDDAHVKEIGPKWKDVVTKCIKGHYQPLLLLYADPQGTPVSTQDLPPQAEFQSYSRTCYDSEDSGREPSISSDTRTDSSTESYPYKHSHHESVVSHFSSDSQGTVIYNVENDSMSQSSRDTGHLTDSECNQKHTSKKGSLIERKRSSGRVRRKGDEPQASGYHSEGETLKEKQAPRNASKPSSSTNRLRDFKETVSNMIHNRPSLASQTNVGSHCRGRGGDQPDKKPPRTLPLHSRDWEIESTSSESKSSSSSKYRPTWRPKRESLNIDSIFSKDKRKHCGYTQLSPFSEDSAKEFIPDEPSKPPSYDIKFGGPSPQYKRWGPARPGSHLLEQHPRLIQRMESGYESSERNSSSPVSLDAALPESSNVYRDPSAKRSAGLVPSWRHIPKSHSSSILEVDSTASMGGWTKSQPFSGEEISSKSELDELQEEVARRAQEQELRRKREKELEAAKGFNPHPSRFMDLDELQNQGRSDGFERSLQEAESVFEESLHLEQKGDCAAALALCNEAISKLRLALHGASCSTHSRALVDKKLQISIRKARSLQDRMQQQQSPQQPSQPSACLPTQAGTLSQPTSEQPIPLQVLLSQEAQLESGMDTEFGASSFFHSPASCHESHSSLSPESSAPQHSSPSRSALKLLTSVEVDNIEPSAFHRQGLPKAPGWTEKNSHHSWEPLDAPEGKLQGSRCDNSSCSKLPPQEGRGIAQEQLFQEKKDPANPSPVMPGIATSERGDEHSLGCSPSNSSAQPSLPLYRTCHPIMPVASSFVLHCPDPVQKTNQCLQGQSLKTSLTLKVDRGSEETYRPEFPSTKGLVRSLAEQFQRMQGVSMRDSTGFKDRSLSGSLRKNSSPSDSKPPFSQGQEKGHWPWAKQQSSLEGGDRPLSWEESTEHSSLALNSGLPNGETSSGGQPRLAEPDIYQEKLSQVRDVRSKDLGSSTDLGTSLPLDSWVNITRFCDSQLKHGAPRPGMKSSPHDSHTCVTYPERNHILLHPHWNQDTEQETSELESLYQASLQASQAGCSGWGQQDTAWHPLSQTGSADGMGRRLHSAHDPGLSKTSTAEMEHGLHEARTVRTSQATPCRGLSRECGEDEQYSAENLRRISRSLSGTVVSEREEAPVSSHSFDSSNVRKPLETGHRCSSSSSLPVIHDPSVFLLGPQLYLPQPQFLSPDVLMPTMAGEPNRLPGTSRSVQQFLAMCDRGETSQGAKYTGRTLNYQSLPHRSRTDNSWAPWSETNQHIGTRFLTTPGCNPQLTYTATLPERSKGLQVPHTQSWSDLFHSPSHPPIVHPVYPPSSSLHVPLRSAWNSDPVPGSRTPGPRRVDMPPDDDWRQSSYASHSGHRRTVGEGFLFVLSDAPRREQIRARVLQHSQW
Chain of UniProt O00487 (O00487 whole entry): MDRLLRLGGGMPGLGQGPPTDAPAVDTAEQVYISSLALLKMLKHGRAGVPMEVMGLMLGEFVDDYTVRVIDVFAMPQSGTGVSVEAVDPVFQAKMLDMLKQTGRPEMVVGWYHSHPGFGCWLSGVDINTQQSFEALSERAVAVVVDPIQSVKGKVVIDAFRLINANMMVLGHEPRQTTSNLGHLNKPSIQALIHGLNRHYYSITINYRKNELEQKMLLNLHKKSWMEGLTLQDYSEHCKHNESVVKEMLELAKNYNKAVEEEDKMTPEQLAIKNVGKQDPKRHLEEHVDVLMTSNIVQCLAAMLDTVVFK
Chain of USP7 (Q93009 whole entry, looked up): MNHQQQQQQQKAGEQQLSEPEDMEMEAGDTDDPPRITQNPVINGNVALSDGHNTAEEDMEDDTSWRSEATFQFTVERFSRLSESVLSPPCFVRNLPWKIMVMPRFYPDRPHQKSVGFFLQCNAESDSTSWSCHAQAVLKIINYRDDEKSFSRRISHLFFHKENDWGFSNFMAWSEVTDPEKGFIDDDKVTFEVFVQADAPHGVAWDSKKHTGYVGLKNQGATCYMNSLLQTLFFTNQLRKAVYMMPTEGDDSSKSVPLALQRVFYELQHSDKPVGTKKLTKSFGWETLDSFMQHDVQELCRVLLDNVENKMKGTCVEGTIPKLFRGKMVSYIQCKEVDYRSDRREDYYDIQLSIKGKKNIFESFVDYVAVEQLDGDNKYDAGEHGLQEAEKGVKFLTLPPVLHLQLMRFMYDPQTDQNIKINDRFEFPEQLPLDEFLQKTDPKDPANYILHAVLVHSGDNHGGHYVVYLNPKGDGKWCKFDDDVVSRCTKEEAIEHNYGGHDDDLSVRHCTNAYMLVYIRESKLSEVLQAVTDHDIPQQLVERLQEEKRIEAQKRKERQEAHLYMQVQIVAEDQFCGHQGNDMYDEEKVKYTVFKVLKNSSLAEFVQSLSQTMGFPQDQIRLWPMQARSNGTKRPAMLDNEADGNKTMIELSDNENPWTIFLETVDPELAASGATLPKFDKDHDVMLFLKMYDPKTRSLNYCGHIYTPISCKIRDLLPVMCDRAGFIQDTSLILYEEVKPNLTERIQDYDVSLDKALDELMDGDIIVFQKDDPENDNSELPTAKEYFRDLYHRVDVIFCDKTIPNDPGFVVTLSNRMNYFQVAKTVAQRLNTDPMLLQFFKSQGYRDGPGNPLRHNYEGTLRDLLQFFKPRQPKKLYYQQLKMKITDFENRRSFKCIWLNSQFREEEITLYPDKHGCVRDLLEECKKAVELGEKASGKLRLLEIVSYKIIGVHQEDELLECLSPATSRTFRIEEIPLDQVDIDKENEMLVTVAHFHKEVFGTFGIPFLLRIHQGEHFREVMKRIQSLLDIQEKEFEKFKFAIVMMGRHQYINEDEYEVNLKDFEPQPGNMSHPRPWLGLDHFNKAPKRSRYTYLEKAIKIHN
Chain of USP46 (P62068 whole entry): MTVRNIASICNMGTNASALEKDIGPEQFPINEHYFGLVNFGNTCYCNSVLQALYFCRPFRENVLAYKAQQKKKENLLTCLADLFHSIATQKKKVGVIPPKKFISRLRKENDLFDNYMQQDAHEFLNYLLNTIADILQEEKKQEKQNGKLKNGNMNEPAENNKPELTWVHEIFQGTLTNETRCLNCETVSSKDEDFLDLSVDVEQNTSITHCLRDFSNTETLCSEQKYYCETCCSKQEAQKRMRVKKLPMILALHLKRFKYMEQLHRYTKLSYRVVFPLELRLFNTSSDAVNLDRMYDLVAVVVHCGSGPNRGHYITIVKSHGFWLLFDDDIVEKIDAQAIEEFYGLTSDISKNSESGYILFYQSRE

O=C(CCl)NCCc1ccc(F)cc1
inactive: USP42 0.0996 | USP46 0.235 | USP47 -0.0571 | USP48 -0.229 | USP5 0.066 | USP54 0.699 | USP7 -0.0342 | USP8 -0.0379 | USP9X -0.0191 | UniProt O00487 0.113

Reference: the supplement of paper PMC11732987, “Enantioselective OTUD7B fragment discovery through chemoproteomics screening and high-throughput optimisation” (Communications Chemistry, 2025)
